# Screening data as filed in PubChem BioAssay.
# Shown are actives, neighbours in structure and some others; about 19% of the full set was active somewhere.
# Lassa entry inh: Lassa virus entry inhibition; Lassa virus pseudotype entry inhibition, cell reporter; Potency, µM (highest dose often 37.9 µM), without a hit: top-dose activity change, negative = inhibition, usual class: inhibitors; 300,000 compounds, 1.2% hits; AID 540256; calls by dose curve; tested in HEK293 cells; note: potency is the fitted concentration of half-maximal effect; % is set by controls: 0 for no effect and ±100 for the full control effect; nearly all actives have a fitted effect of over 50% in size
# Shiga toxin inh: Shiga toxin inhibition; Vero cells, Shiga toxin protein synthesis inhibition reporter; inhibition, % at 38.7 µM; 290,000 compounds, 9.2% hits; in the data active = inhibition mostly above about 28%, no sharp cut-off; inactive = mostly below about 43%; note: 0% is about no effect
# Pf growth 48h: inhibits P. falciparum growth in the first generation, 48 h; P. falciparum luciferase growth in erythrocytes, 48 h; Potency, µM (titrated, usually from 28.7 µM), for the others: at the top dose activity change, negative = inhibition, usual class: inhibitors; 310,000 compounds, 5.9% hits; AID 504832; note: potency is the fitted concentration of half-maximal effect; % is set by controls: 0 for no effect and ±100 for the full control effect
#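 First compound was added to culture medium, then infected red cells at 0.1% parasitemia and 2% hematocrit (final). After incubation at 37 C under 5% CO2, luciferase detection reagent was dispensed and light output recorded.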
# Cycloheximide cs: counter-screen for Shiga toxin inhibitors: cycloheximide protein synthesis inhibition | max response, % | cell reporter, cycloheximide protein synthesis inhibition counterscreen | 300,000 compounds, 12% hits; in the data active = max response mostly above about 13%, no sharp cut-off; inactive = mostly below about 14%; note: read at 38.3 µM for the half of the compounds with a filed dose; 0% is about no effect
# MARV entry inh: inhibitors of Marburg virus binding or cell entry; Marburg virus pseudotyped entry inhibition, cell reporter; Potency, µM (top dose mostly 37.8 µM), for the others: at the top dose activity change, negative = inhibition, usual class: inhibitors; 300,000 compounds, 1.8% hits; AID 540276; calls by dose curve; tested in HEK293 cells; note: potency is the fitted concentration of half-maximal effect; % is set by controls: 0 for no effect and ±100 for the full control effect
# Pf growth 96h: P. falciparum growth inhibition at 96 hours | Potency, µM (series often up to 28.7 µM), without a hit: top-dose activity change, negative = inhibition, hits mostly inhibitors | 320,000 compounds, 6.9% hits | AID 504834 | P. falciparum luciferase reporter growth, 96 h; note: potency is the fitted concentration of half-maximal effect; % is set by controls: 0 for no effect and ±100 for the full control effect
#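 P. falciparum expressing integrated firefly luciferase grown in erythrocytes (2% hematocrit, 0.05% parasitemia final) with compounds for 96 hours at 37 C, 5% CO2. Growth inhibition read as loss of luminescence after adding luciferase detection reagent.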
# Starred values were filed as active, the others as inactive; i = inactive; ? = inconclusive; . = no result given; [ ] = dose if it differs, or a comment. Unless noted, calls come from the whole dose curve; as a rule, active = well fitted inhibition curve with a large enough effect; inconclusive = small, poorly fitted or top-dose-only effect, or another doubt; inactive = no such curve, though single readings can be large or run the other way.
SMILES,Lassa entry inh,Shiga toxin inh,Pf growth 48h,Cycloheximide cs,MARV entry inh,Pf growth 96h
CC(=O)Nc1ccc(CN(C)CC2CCCN(CCc3cccc(C(F)(F)F)c3)C2)cc1 (centres undefined),?,-5.7,4.15µM*,-1.1,10µM*,?
C/C(=N/NC(=O)c1cccs1)c1ccco1,?,94.9*,110.5%,56.0*,?,189.6%
CN1CCN(/N=C/c2ccc(Br)cc2)CC1,17.5%[46.1 µM],54.7,133.4%,46.8*,?,91.8%
CCn1c2ccccc2c2cc(CN3CCN(Cc4cc(OC)c(O)c(OC)c4)CC3)ccc21,-8.6%[46.1 µM],.,.,.,.,.
Cc1ccc(NS(=O)(=O)c2ccc(C(=O)NCC(c3ccco3)N3CCCCC3)cc2)cc1 (centres undefined),?,.,-8.5%,.,?,?
O=C(c1ccc(-c2cc(O)c3ncccc3c2)cc1)N1CCNCC1,.,.,9.28µM*,.,.,9.28µM*
CCC1=C(OC(=O)N(CC)CC)N2C(=O)OC(=NCC(=O)OC)[C@]2(Cc2ccccc2)[C@H]2C1=CC[C@H]1C(=O)N(C)C(=O)[C@H]12,.,-9.2,?,0.8,.,?
CCOC(=O)CSc1ccc(C(=O)N2CCC3(CC2)OCCO3)cc1[N+](=O)[O-],.,9.8,?,-1.9,.,7.38µM*
N#C/C(=C\c1ccc(OCc2cccc(C(=O)O)c2)cc1)C(=O)NCc1ccco1,.,101.2*,185.5%,51.7*,.,319.0%
CCc1noc2c1/C(=N\O)CC(c1ccccc1)C2 (centres undefined),-3.5%,31.6,8.28µM*,18.4,2.2%,84.8%
O=C(Nc1nc2ccccc2n1CCOc1ccccc1)c1ccco1,?,79.7,2.94µM*,47.7*,?,2.94µM*
CCOc1ccc(N2C=Nc3ccc(OCC)cc3C2)cc1,.,48.2*,?,14.0*,.,?
O=C(Nc1ccc2nc(-c3ccco3)[nH]c2c1)c1ccco1,1.3%,45.0*,.,33.2*,-3.5%,.
COc1ccc2no[n+]([O-])c2c1,.,12.0,23.5%,11.7,.,34.8%
COc1ccccc1CNC(=O)c1oc2ccc(S(=O)(=O)N3CCOCC3)cc2c1C,-15.6%,19.2,?,-0.9,?,1.1%
CCCc1nnc(NC(=O)COC(=O)c2cc(C)nc3ccccc23)s1,-0.6%,-20.1,4.9%,-3.9,-12.9%,2.2%
CCN(CC)c1ccc(/C=N/NC(=S)NCc2ccco2)cc1,2.06µM*,6.2,?,9.1,?,?
Cc1ccc(-c2csc(N)n2)s1,13.4%,49.9,90.4%,22.6*,6.3%,173.9%
COC(=O)c1ccc(Cn2nc(C)c([N+](=O)[O-])c2C)o1,.,17.8,-22.0%,1.5,.,13.1µM*
Cc1ccc2c(c1)NC(=O)CC(c1ccccc1)=N2,23.8%,63.0*,116.3%,40.1*,-26.8%,-16.5%
O=C(NCCCc1ccccc1)c1cncc(Br)c1,.,45.6,40.5%,19.8*,.,32.7%
COc1ccc(-c2nc(CC(=O)O)cs2)cc1,15.3%,-5.1,.,-0.8,-27.9%,41.9%
O=C(Cn1cc(S(=O)(=O)N2CCCC2)c(S(=O)(=O)N2CCCC2)c1)Nc1ccc(F)cc1,12.1%[46.1 µM],.,.,.,.,.
COc1ccc(Nc2cc(Nc3ccc(OC)cc3)ncn2)cc1,-7.6%[46.1 µM],-3.5,-7.0%,7.2,8.6%[46.1 µM],-28.4%
Oc1ccccc1CNCC12CC3CC(CC(C3)C1)C2,?,-7.6,0.104µM*,2.1,-32.7%,0.0828µM*
SMILES,Lassa entry inh,Shiga toxin inh,Pf growth 48h,Cycloheximide cs,MARV entry inh,Pf growth 96h
Cc1ccc(Cn2c(C(=O)Nc3ccc(Cl)cc3)cc3sccc32)cc1,15.7%[46.1 µM],.,.,.,-4.1%[46.1 µM],.
Cc1ccc(OCCOC(=O)c2cccc(S(=O)(=O)N3CC(C)OC(C)C3)c2)cc1 (centres undefined),.,.,13.1µM*,.,.,?
CCOC(=O)/C(=N/Nc1ccccc1)N1CCCc2ccccc21,-0.5%,15.8,14.7µM*,0.6,?,?
Cc1nn(C(C)C(=O)NCc2cccc(F)c2)c(=O)c2c1sc1ccccc12 (centres undefined),-2.0%[46.1 µM],.,.,.,-4.8%[46.1 µM],.
CCN1C(=O)[C@H]2[C@@H](c3ccc(-c4ccc(OC)cc4)cc3)N[C@@](CC(C)C)(C(=O)OC)[C@H]2C1=O,.,.,11.7µM*,.,.,11.7µM*
COc1ccccc1C1=NOC(COC(=O)c2ccc(Br)cc2)C1 (centres undefined),?,1.4,26.9%,2.2,9.6%,45.9%
O=C1C(c2ccccc2)NC(=S)N1C1CCCCC1 (centres undefined),.,41.0,7.6%,0.4,.,?
CN(C)c1nc(NC(C)(C)C)nc(NC(C)(C)C)n1,-7.7%,11.1,14.7µM*,-5.4,?,33.2%
